Compounds with a hit are over-represented: about 8.7% of the library has one in this group of screens.
G9a inh = G9a (human) methyltransferase inhibition. G9a H3K9 monomethylation, AlphaScreen, 2 h. 350,000 compounds, 8.8% hits. Potency, µM (highest dose often 102 µM), actives largely listed as inhibitors. Q96KQ7; also: nearly all actives have a fitted effect of over 75% in size
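Compounds were preincubated with 20 nM G9a for 15 min, after which biotinylated H3K9 peptide (500 nM) and SAM (20 uM) started a 2 h room-temperature reaction. Monomethylated product was quantified by antibody-based AlphaScreen chemiluminescence.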
BAZ2B inh = BAZ2B (human) inhibition; Q9UIF8; AlphaScreen BAZ2B-H3K14Ac peptide displacement; Potency, µM (top dose mostly 114 µM), usual class: inhibitors; 360,000 compounds, 4.4% hits; AID 504333; also: nearly all actives have a fitted effect of over 60% in size
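AlphaScreen displacement: compounds (up to 110uM) incubated 30 min at room temperature with a preformed 50 nM BAZ2B/50 nM biotinylated H3K14Ac peptide complex in PBS pH 7.4 with Tween-20. Donor and acceptor beads at 10 ug/mL final added, 20 min light-protected before reading.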
JMJD2A Tudor = JMJD2A Tudor domain (human) inhibition; AlphaScreen JMJD2A-Tudor / H3K4me3 peptide binding; O75164; Potency, µM (titrated, usually from 114 µM), actives largely listed as inhibitors; 390,000 compounds, 4.4% hits; AID 504339; also: nearly all actives have a fitted effect of over 50% in size
HP1b binding inh = inhibitors of HP1-beta chromodomain binding to methylated histone tails | P83916 | 390,000 compounds, 0.56% hits | AlphaScreen HP1-beta / biotin-H3K9me3 peptide binding | Potency, µM (doses to about 114 µM), usual class: inhibitors; also: nearly all actives have a fitted effect of over 70% in size
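AlphaScreen: HP1-beta (50 nM) preformed 30 min with biotin-H3(1-18)K9me3 peptide (50 nM) in PBS pH 7.4, 0.01% Tween-20. Compound added for 30 min at RT, then streptavidin donor/nickel chelate acceptor beads (10 ug/mL) for 30 min.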
Sfp PPTase inh = inhibitors of Bacillus subtilis Sfp phosphopantetheinyl transferase; Potency, µM, usual class: inhibitors; Biochemical Sfp PPTase activity, qHTS; 310,000 compounds, 3.5% hits; Q9F4F7;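 also: the enzyme is Sfp with the accession as filed and its product quenches rhodamine fluorescence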
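After 15 min at room temperature with compound, 15 nM Sfp received 5 uM rhodamine-CoA plus 12.5 uM BHQ-2-ybbR (50 mM Hepes pH 7.6, 10 mM MgCl2). Rate came from the fluorescence difference over 30 min, ex 525/em 598 nm.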
ALOX12 inh = blocks human arachidonate 12S-lipoxygenase; 580,000 compounds, 1.1% hits; Potency, µM (top dose mostly 108 µM), hits mostly inhibitors; purified 12hLO, xylenol orange hydroperoxide absorbance
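Purified human 12hLO at 150 nM in 25 mM Hepes, 0.01% Triton X-100, pH 7.0, preincubated 15 min at room temperature with compound. Reaction started with 40 uM arachidonic acid, 30 min at room temperature. Hydroperoxide measured by Fe-xylenol orange, 573/405 nm absorbance ratio.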
Each line names hits and unclear results; the compound was inactive in the other large screens. Calls follow the shape of the dose curve; as a rule, active = well fitted curve in the direction sought with a large enough effect; inconclusive = small, poorly fitted or top-dose-only effect, or another doubt; inactive = no such curve, though single readings can be large; an effect the other way counts as inactive or inconclusive.

CN(C)S(=O)(=O)c1cccc(C(=O)N2CCc3ccccc32)c1	none
Cc1cc(C)c(NC(=O)COC(=O)CSc2ccc(Br)cc2C)c(C)c1	none
O=C(CCc1ccccc1)Nc1nnc(-c2cccs2)o1	G9a inh inconclusive
CC(C)(C)NCCOc1ccc2ccccc2c1	none
CC(C)c1ccc2c(c1)C1(NN=C(c3ccccc3)S1)C(=O)N2 (stereo not drawn)	G9a inh 18µM, BAZ2B inh 10µM, JMJD2A Tudor 71µM, HP1b binding inh inconclusive, ALOX12 inh inconclusive
CCOC(=O)CCCSc1ccc2c(c1)OCCO2	none (no result: G9a inh, BAZ2B inh, JMJD2A Tudor, HP1b binding inh, Sfp PPTase inh)
CCN1C(c2ccccc2)=C(c2ccccc2)S/C1=C/C=C1\SC(=S)N(C)C1=O	G9a inh 5.6µM, BAZ2B inh 2.5µM, JMJD2A Tudor 8.9µM, HP1b binding inh 11µM, Sfp PPTase inh inconclusive, ALOX12 inh inconclusive
CC(C)(C)c1ccc(C(=O)NC(=S)Nc2nc3c(s2)CCCC3)cc1	JMJD2A Tudor inconclusive, ALOX12 inh 44.7µM
Cc1cccc2cc(C(c3nnnn3C(C)(C)C)N3CCN(C(=O)c4ccco4)CC3)c(=O)[nH]c12 (stereo not drawn)	G9a inh inconclusive, Sfp PPTase inh 56µM
O=C(O)CCCCCCCCC#CC#CCCc1ccccc1	none (no result: G9a inh, BAZ2B inh, JMJD2A Tudor, HP1b binding inh, Sfp PPTase inh)
CC1CC(=O)NN=C1c1cccs1 (stereo not drawn)	G9a inh inconclusive
Cc1ccc(C)c(-c2ccc(C(=O)O)o2)c1	G9a inh inconclusive, Sfp PPTase inh 112µM (no result: BAZ2B inh, JMJD2A Tudor, HP1b binding inh, ALOX12 inh)
COCCn1c(SCc2ccccc2)nc2c1c(=O)[nH]c(=O)n2C	ALOX12 inh inconclusive
O=C(C=C(Sc1ccccc1)Sc1ccccc1)C(F)(F)F	ALOX12 inh 35µM (no result: G9a inh, BAZ2B inh, JMJD2A Tudor, HP1b binding inh, Sfp PPTase inh)
Cc1cc(C)c2c(C)c(C(=O)Nc3c(C)n(C)n(-c4ccccc4)c3=O)oc2c1	G9a inh 71µM
C#CCOCCOCCOCCNc1nc(N2CCN(C(=O)[C@H](CCC(=O)O)n3cc([C@@H](N)[C@H](C)CC)nn3)CC2)nc(N2CCN(C(=O)[C@H](CCC(=O)O)n3cc([C@@H](N)CCSC)nn3)CC2)n1	JMJD2A Tudor 50µM (no result: G9a inh, BAZ2B inh, Sfp PPTase inh)
CN(C(=O)CSc1nnc(NCc2ccccc2)s1)C1CCS(=O)(=O)C1 (stereo not drawn)	G9a inh 50µM
CCOC(=O)C1CCN(Cc2cc(Cl)c3ccccc3c2O)CC1	G9a inh 45µM, BAZ2B inh inconclusive, Sfp PPTase inh inconclusive (no result: ALOX12 inh)
O=[N+]([O-])c1ccc2c(c1)nc1n2CCSC1	G9a inh inconclusive
O=C1/C(=C/c2cccc(Br)c2)SC(=S)N1CCC(=O)N(CCO)c1ccccc1	BAZ2B inh inconclusive, JMJD2A Tudor 31.6µM (no result: G9a inh)
NC(=O)CSc1nnc(-c2ccccn2)n1N	BAZ2B inh 22µM, JMJD2A Tudor 71µM, ALOX12 inh inconclusive
Cc1cc(OC(C)C(=O)N(Cc2ccc(N(C)C)cc2)Cc2ccco2)ccc1Cl (stereo not drawn)	G9a inh 13µM, BAZ2B inh 13µM, JMJD2A Tudor 14µM (no result: Sfp PPTase inh)
CCN(CC)c1ccc(C(=S)N2CCN(c3ccccc3)CC2)cc1	G9a inh 11.2µM, BAZ2B inh 10µM, HP1b binding inh inconclusive, Sfp PPTase inh inconclusive
Cc1ccc2cn[nH]c2c1NC(N)=S	G9a inh inconclusive
CCC1Sc2ccc(S(=O)(=O)N3CCN(c4ccccc4)CC3)cc2NC1=O (stereo not drawn)	G9a inh 18µM, JMJD2A Tudor 13µM
O=C(CCc1nc2ccccc2[nH]1)N1CCC(c2noc(-c3ccccn3)n2)C1 (stereo not drawn)	none (no result: G9a inh, BAZ2B inh, JMJD2A Tudor, HP1b binding inh, Sfp PPTase inh)
CCC1NC(C(=O)O)Cc2c1[nH]c1ccccc21 (stereo not drawn)	ALOX12 inh inconclusive (no result: Sfp PPTase inh)
CCOC(=O)c1sc(N)c(C#N)c1CSc1nnc(C2CC2)n1N	none
CCC1Oc2ccc(NC(=O)CC(C)(C)C)cc2CN(Cc2ccc(F)cc2)C1=O (stereo not drawn)	none (no result: G9a inh, BAZ2B inh, JMJD2A Tudor, HP1b binding inh, Sfp PPTase inh)
Cc1ccc(S(=O)(=O)CC(=O)N(CCCN(C)C)c2nc3ccc(C)cc3s2)cc1	ALOX12 inh inconclusive (no result: Sfp PPTase inh)
COc1cccc(C(=O)N(Cc2cc3cc4c(cc3nc2N(C)C)OCO4)CC2CCCO2)c1 (stereo not drawn)	none (no result: G9a inh, BAZ2B inh, JMJD2A Tudor, HP1b binding inh, Sfp PPTase inh)

Bioassay records (PubChem)
